Measurements reported in PubChem BioAssay.
Activity calls are given as the source filed them.

Columns and labels:
[1] = small molecules captured by biotinylated probe aFSTL3 – biochemical, small-molecule microarray, fluorescence 635/667, stem cell growth factor project, primary screen (AID 1064); details: higher = more signal;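 further: measures binding of the biotinylated anti-FSTL3 antibody to printed compounds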
[2] = binders from COS7 lysate, DM2A8 probe, primary screen, torsin A project, cell lysate, small-molecule microarray, fluorescence 635/667 (AID 1065); details: higher = more signal, COS7 lysate expressing mutant human TOR1A
[3] = small molecules captured by biotinylated probe aFGF2 – biochemical, small-molecule microarray, fluorescence 635/667, stem cell growth factor project, primary screen (AID 1067); details: higher = more signal;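 further: measures binding of biotinylated aFGF2 protein to printed compounds on slides; z-score merges feature fluorescence and signal-to-noise across triplicate slides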
[4] = small molecules captured by biotinylated probe aFGF10 – biochemical, small-molecule microarray, fluorescence 635/667, stem cell growth factor project, primary screen (AID 1071); details: higher = more signal;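 further: score merges 667 nm spot intensity and signal to noise from triplicate slides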
[5] = biological target: Neurogenic locus notch homolog protein 2 (Homo sapiens) (UniProt Q04721); experiment: small molecules binding Notch2 protein – biochemical, small-molecule microarray, 635 nm fluorescence, stem cell growth factors, primary screen (AID 1073); details: higher = more signal
Sequence of Neurogenic locus notch homolog protein 2 (Homo sapiens) (Q04721 whole entry, looked up, canonical isoform): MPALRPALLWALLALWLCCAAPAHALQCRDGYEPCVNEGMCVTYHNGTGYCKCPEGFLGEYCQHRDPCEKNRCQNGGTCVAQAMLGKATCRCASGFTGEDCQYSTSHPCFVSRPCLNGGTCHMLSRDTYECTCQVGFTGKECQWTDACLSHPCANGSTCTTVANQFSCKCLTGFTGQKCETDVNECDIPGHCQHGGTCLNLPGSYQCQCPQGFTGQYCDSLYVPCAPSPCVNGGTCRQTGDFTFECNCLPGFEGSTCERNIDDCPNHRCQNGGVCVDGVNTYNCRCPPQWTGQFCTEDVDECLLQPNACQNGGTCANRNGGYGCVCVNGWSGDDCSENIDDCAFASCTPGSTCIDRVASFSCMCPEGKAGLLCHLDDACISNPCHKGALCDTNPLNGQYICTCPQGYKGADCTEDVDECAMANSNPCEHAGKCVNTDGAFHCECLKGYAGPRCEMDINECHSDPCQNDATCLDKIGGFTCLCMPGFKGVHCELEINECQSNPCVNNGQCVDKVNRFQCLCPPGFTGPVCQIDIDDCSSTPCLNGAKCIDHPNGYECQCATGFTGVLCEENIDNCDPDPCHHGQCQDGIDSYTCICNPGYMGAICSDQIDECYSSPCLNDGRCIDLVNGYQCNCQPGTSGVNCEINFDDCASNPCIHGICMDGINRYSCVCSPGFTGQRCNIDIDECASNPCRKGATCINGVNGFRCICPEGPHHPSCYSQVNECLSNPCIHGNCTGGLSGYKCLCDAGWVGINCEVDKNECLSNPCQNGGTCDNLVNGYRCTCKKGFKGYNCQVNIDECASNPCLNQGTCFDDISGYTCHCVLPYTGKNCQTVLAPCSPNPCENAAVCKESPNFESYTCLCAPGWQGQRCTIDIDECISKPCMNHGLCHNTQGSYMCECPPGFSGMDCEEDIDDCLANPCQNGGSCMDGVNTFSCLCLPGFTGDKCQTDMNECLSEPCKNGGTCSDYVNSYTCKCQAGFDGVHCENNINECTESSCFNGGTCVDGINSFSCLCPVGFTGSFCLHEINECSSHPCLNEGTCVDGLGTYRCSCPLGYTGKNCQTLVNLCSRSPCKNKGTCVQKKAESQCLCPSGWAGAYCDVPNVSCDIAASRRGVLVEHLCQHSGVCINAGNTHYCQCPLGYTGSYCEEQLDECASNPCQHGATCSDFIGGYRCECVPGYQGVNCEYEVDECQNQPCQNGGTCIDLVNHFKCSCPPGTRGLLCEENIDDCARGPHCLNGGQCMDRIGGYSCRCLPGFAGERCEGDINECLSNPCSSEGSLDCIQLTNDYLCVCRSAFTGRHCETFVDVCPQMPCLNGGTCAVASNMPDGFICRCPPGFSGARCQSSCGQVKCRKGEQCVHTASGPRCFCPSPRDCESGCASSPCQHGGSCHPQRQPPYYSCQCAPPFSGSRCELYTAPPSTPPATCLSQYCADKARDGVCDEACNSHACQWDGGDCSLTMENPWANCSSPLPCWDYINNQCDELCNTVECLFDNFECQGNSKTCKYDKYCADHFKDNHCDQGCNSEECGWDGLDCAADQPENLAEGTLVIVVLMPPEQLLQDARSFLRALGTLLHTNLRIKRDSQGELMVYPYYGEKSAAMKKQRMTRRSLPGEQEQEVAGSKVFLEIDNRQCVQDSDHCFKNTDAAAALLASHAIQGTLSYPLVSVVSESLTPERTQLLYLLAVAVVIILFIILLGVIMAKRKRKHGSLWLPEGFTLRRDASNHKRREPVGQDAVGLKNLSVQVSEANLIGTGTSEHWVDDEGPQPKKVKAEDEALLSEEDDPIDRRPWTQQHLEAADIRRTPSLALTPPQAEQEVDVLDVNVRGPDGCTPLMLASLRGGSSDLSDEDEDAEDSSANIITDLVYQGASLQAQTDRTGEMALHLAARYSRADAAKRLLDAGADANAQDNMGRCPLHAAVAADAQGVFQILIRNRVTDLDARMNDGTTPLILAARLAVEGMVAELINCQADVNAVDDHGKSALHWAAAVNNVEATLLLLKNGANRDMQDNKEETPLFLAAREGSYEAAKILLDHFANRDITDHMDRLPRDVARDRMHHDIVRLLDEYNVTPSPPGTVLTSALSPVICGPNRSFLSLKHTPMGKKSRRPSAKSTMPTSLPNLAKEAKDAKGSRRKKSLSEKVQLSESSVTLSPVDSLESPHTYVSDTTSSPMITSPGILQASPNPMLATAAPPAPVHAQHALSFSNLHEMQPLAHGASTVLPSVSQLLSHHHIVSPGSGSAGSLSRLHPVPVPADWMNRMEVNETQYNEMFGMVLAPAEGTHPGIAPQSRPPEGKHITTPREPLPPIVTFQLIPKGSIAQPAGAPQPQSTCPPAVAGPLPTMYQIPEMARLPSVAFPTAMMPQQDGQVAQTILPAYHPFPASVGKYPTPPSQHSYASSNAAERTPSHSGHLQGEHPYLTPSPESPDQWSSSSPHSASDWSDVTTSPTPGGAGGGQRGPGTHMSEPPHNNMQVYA

[6] = biological target: Pro-neuregulin-1, membrane-bound isoform (Homo sapiens) (UniProt Q02297); experiment: small molecules binding neuregulin-1 protein – biochemical, small-molecule microarray, fluorescence 635/667, psychiatric disease protein project, primary screen (AID 1075); details: NRG1 binding, 635 nm fluorescence, higher = more signal;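 further: score combines 667 nm spot fluorescence with signal to noise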
Sequence of Pro-neuregulin-1, membrane-bound isoform (Homo sapiens) (Q02297 whole entry, looked up, the tested form may be a part, canonical isoform): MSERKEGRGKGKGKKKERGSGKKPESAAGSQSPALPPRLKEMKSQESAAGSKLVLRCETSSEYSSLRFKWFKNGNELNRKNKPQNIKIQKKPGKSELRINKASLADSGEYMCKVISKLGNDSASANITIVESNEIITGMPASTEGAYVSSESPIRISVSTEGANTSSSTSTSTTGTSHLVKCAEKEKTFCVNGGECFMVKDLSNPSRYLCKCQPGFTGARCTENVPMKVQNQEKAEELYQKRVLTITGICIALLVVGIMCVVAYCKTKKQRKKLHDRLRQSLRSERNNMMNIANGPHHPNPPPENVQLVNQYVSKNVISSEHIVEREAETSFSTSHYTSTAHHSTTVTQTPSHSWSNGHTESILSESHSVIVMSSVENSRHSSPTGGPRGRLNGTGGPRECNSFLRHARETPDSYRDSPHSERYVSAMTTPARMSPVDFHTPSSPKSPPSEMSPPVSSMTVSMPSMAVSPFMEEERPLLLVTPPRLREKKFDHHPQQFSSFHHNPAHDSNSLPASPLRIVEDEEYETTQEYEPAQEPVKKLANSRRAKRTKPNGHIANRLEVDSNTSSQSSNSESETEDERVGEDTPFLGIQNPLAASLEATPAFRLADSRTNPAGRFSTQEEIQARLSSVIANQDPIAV

[7] = system: Neuregulin-1 EGF-like domain; experiment: small molecules binding NRG1 EGF domain – biochemical, small-molecule microarray, 635 nm fluorescence, primary screen (AID 1081); details: higher = more signal;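 further: binding of the protein to compounds printed on small-molecule microarray slides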
[8] = FRG1 expression reporter modulators in myotubes – cell-based, C2C12 myotubes, firefly/Renilla luciferase, luminescence, FRG1 inhibition for FSHD, primary screen (AID 1084); details: FRG1 promoter luciferase, higher = more signal, called active from +8 up or from −8 down
[9] = small molecules captured by biotinylated probe aFST – biochemical, small-molecule microarray, fluorescence 635/667, stem cell growth factor project, primary screen (AID 1086); details: higher = more signal;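 further: score merges 667 nm fluorescence with signal-to-noise of each printed compound spot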
[10] = binders of probe aHhip on microarray, primary screen, stem cell growth factor project, biochemical, small-molecule microarray, fluorescence 635/667 (AID 1087); details: higher = more signal;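 further: score merges spot fluorescence at 667nm with spot signal to noise ratio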

Row | SMILES | composite z-score [1] | composite z-score [2] | composite z-score [3] | composite z-score [4] | composite z-score [5] | composite z-score [6] | composite z-score [7] | z-score [8] | composite z-score [9] | composite z-score [10]
1 | CCCCC(=C=CC[C@H](O)c1ccccc1OCCO)C[C@H](O)c1ccccn1 | -0.0078 | 1.07 | -0.116 | -0.0673 | -0.285 | 0.466 | 0.376 | -1.38 (inactive) | 0.0552 | -0.456
2 | C=CCOC(=O)[C@@H]1[C@H]2C(=O)O[C@H](c3ccccc3)[C@H](c3ccccc3)N2[C@H](c2ccc(OCCOC(=O)[C@H]3C[C@H]4C(=O)N[C@@H](Cc5ccccc5)C(=O)N4[C@H]3c3cccc(OCCO)c3)cc2)[C@@]12C(=O)Nc1ccc(I)cc12 | 0.014 | 0.548 | -0.0512 | 0.957 | 1.09 | 0.0935 | 1.31 | 2.41 (inactive) | 0.56 | -0.186
3 | CC(C)C[C@@H]1NC(=O)[C@@]23C(=O)N[C@@H](Cc4ccccc4)C2[C@H](C)[C@@]2(C)O[C@H]2C3/C=C/C/C=C\CNC(=O)[C@@H]2CCCN2C1=O (stereo not given in full) | -0.566 | 0.0462 | -0.106 | -0.0448 | -0.385 | -0.492 | -0.378 | 2.09 (inactive) | 0.0833 | -0.0994
4 | COCCOC(=O)N1C(=O)[C@@]2(c3cc(C#CCCO)ccc31)[C@H](C(=O)NC[C@H](O)c1ccccc1)[C@H]1C(=O)O[C@H](c3ccccc3)[C@H](c3ccccc3)N1[C@@H]2c1ccccc1OCCO | -0.0841 | 0.284 | -0.0048 | 0.486 | 1.48 | 0.96 | 1.31 | -0.154 (inactive) | 0.62 | -0.0994
5 | O=C1CSC(c2cccc([N+](=O)[O-])c2)N1c1ccccc1 (stereo not given) | 0.315 | -0.0123 | -0.0161 | 0.508 | 0.839 | 0.146 | 0.979 | -0.239 (inactive) | -0.0692 | -0.0994
6 | O=C1O[C@@H](c2ccccc2)[C@@H](c2ccccc2)N2[C@@H](c3ccc(O)cc3)[C@]3(C(=O)Nc4ccc(C#CC5(O)CCCCCC5)cc43)[C@@H](C(=O)N3CCN(c4ncccn4)CC3)[C@H]12 | -0.381 | 0.0262 | 0.0011 | 0.349 | 0.609 | 1.6 | 1.22 | -0.0311 (inactive) | 0.204 | -0.0994
7 | CC[C@@H]1[C@@H]2C3C(=O)N(CC)C(=O)C3CC(=O)[C@@H]2[C@H](c2ccc(C)cc2)N1S(=O)(=O)c1ccc(C)cc1 (stereo not given in full) | -0.38 | 0.0428 | 0.161 | 0.383 | 1.56 | 1.37 | 1.1 | -1.04 (inactive) | 0.635 | -0.19
8 | Cc1ccc(F)cc1S(=O)(=O)N[C@@H]1CCN(C(=O)c2ccc(OC(C)C)cc2)C1 | -0.473 | -0.414 | -0.131 | 0.859 | 0.957 | -0.129 | 0.602 | -3.78 (inactive) | 0.475 | -0.258
9 | CC1C=C(CCCO)C=C(C(=O)OCCS(C)(=O)=O)C(C(=O)OCCS(C)(=O)=O)=CN1Cc1cccc(OC(F)(F)F)c1 (stereo not given) | -0.228 | 0.21 | -0.0379 | 0.203 | 0.707 | 2.08 | 1.14 | 0.416 (inactive) | 0.106 | -0.0645
10 | CC(C)[Si](C#C[Si](C(C)C)(C(C)C)C(C)C)(O[C@H](C)c1cn(Cc2cccc(Cl)c2)nn1)C(C)C | -0.333 | -0.0681 | -0.123 | 0.316 | 0.496 | 0.528 | 0.94 | -1.14 (inactive) | 0.323 | -0.0994
11 | C=CCNC(=O)[C@@H]1[C@H]2C(=O)O[C@H](c3ccccc3)[C@H](c3ccccc3)N2[C@H](c2ccc(O)cc2)[C@@]12C(=O)Nc1ccc(C#CCCO)cc12 | 0.0065 | -0.395 | -0.13 | 0.508 | -1.34 | 1.37 | -0.353 | -0.0378 (inactive) | -1.05 | -0.251
12 | CN(C)C(=O)[C@@]1(CCC(=O)OC(C)(C)C)COC(c2ccc(OCCCO)cc2)=N1 | 0.0486 | 0.0295 | -0.0598 | 0.448 | 0.675 | 1.8 | 1.41 | -0.977 (inactive) | 0.267 | -0.189
13 | CCCC=C(CCC)[C@@H](NS(=O)(=O)c1cccc2cccnc12)c1ccc(C(=O)OC)cc1 | 3.16 | 1.19 | 0.84 | 1.65 | 1.59 | 0.136 | 0.83 | 1.76 (inactive) | 3.43 | 0.754
14 | CCCc1cc2c(n1Cc1ccc(OC)cc1)C(C)C1CN(C(=O)c3ccccc3)C(C)(C(=O)OC)C21 (stereo not given) | 1.24 | 0.575 | 0.354 | 0.345 | 1.59 | 1.81 | 1.2 | -0.0832 (inactive) | 1.14 | -0.127
